Measurements from PubChem BioAssay (NCI).
This is part of a sample that, as a whole, favours compounds with a hit. Of some 79,000 tested, about 15% had one in any assay. Activity calls are given as the source filed them. Rule as the data show it: active = growth inhibition above about 70%; inactive = the rest.

Key:
[1] = NCI Yeast Anticancer Drug Screen. Data for the rad50 strain (AID 155);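 also: 0% = growth of vehicle-only cultures of the same strain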; conditions: S. cerevisiae rad50 strain growth inhibition; at 50.0 µM; active compounds read high
In short: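 DNA repair mutant yeast, compound exposure, growth read-out; inhibition is taken relative to vehicle.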

[2] = NCI Yeast Anticancer Drug Screen. Data for the mec2-1 strain (AID 157); conditions: S. cerevisiae mec2-1 strain, at 50.0 µM, active compounds read high
In short: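 Vehicle-treated cultures served as reference for growth inhibition of compound-exposed mec2-1 yeast.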

[3] = NCI Yeast Anticancer Drug Screen. Data for the sgs1 mgt1 strain (AID 161);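 also: 0% = growth of cultures given vehicle only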; conditions: S. cerevisiae sgs1 mgt1 strain, at 50.0 µM, active compounds read high
In short: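 Test agents were incubated with a DNA-repair-mutant yeast strain. Growth was then read and compared against vehicle-treated controls.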

[4] = NCI Yeast Anticancer Drug Screen. Data for the cln2 rad14 strain (AID 165);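 also: 0% = growth equal to vehicle treated cultures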; conditions: S. cerevisiae cln2 rad14 strain, at 50.0 µM, active compounds read high
In short: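 Each compound was tested on cln2 rad14 yeast. Inhibition of growth was calculated against vehicle-exposed controls.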

[5] = NCI Yeast Anticancer Drug Screen. Data for the bub3 strain (AID 167); conditions: S. cerevisiae bub3 mutant strain, at 50.0 µM, active compounds read high
In short: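 In this screen, a yeast mutant lacking normal mitotic checkpoint function is challenged with compound. Relative growth versus vehicle gives the inhibition value.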

[6] = NCI Yeast Anticancer Drug Screen. Data for the mlh1 rad18 strain (AID 175); conditions: S. cerevisiae mlh1 rad18 strain growth inhibition; at 50.0 µM; active compounds read high
In short: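 Vehicle-treated cultures served as the reference for growth inhibition in a yeast strain carrying DNA damage repair alterations exposed to each compound.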

Measured: growth inhibition

COc1ccc(C(=O)CCc2cccc(NC(=O)CCCl)c2)cc1
inactive: [1] -17.6% | [2] 6.2% | [3] 6.45% | [4] -9.1% | [5] -6.85% | [6] -11.8%

CC(C)(C)NC(=O)Nc1nccs1
inactive: [1] 7.8% | [2] -7.9% | [3] -6.2% | [4] -86.5% | [5] -3.9% | [6] 9.85%

CCCC(=O)Nc1cc(C(=O)O)cc([N+](=O)[O-])c1
inactive: [1] 2.05% | [2] -15.6% | [3] 4.8% | [4] -26.2% | [5] 22.5% | [6] -4.45%

OCCS
inactive: [1] -7.35% | [2] 5.25% | [3] -8.4% | [4] -21.8% | [5] -3.45% | [6] -4.25%

Cn1cnc2c1S(=O)(=O)NCN2
inactive: [1] 10.7% | [2] 3.15% | [3] -8.6% | [4] -3.2% | [5] 19.9% | [6] 6.7%

CN(C)/N=C1/CCCCC1C(O)(c1ccccc1)c1ccccc1 (configuration not stated)
inactive: [1] -20.7% | [2] -19.8% | [3] -15.4% | [4] -73.3% | [5] -58.8% | [6] -10.7%

COc1cc(/C=C/C(=O)c2ccccc2O)cc(OC)c1OC
inactive: [1] -1% | [2] -17.1% | [3] 16.4% | [4] -6.35% | [5] -9.15% | [6] 13.8%

N#Cc1c(-c2ccc([N+](=O)[O-])cc2)c(C#N)c(=O)n(NS(=O)(=O)c2ccccc2)c1-c1ccccc1
inactive: [1] 7.1% | [2] 13.3% | [3] -2.45% | [4] 4.05% | [5] 6.25% | [6] 26.4%

COc1cc(C(O)C(CO)Oc2c(OC)cc(C3OCC4C(c5cc(OC)c(O)c(OC)c5)OCC34)cc2OC)ccc1O (configuration not stated)
inactive: [1] 20.1% | [2] 1.4% | [3] -2.05% | [4] 10% | [5] -6.7% | [6] 15.2%

Cn1nc(-c2ccc(Cl)c(Cl)c2)[n+]([O-])c2c(=O)n(C)c(=O)nc1-2
active: [1] 88.8% | [2] 92.1% | [3] 88.8% | [4] 89% | [5] 85.3% | [6] 91.3%

Cc1cc(C)cc(Sc2c([N+](=O)[O-])ncn2C)c1
inactive: [1] 7.65% | [2] 19.3% | [3] -16.7% | [4] 21.1% | [5] 29.2% | [6] 39.7%

COc1ccccc1/C=N/Nc1ccc([N+](=O)[O-])cc1[N+](=O)[O-]
inactive: [1] 6.45% | [2] 5.15% | [3] 3.35% | [4] -16.6% | [5] 16.8% | [6] 18.8%

Cc1c(Cl)ccc2c1NC(=O)C2(O)CC(=O)c1ccc(Cl)cc1Cl (configuration not stated)
inactive: [1] 34.4% | [2] 18.7% | [3] 0.1% | [4] -13.5% | [5] 10.9% | [6] 23.4%

COC(=O)CCC(=O)c1ccc2c(c1)CCC2
inactive: [1] -3.25% | [2] -26.2% | [3] 17.2% | [4] 3% | [5] 33.5% | [6] 7.65%

CCCC(=O)N(C)c1ccccc1
inactive: [1] 7.5% | [2] -11.1% | [3] -1.85% | [4] -29.4% | [5] 6.35% | [6] -8.35%

CCC(=O)OC1CCCCC1C1CCCCC1 (configuration not stated)
inactive: [1] 1.55% | [2] -2.35% | [3] 8% | [4] -37.6% | [5] -3.45% | [6] -3.9%

CCCN=C(C)C(C)=NCCC
inactive: [1] -18.7% | [2] -15.1% | [3] -15.1% | [4] -11% | [5] -19.4% | [6] -11.3%

CN(C)C(=N)N=C(N)N
inactive: [1] -23.2% | [2] -30.1% | [3] -27.6% | [4] -1.8% | [5] -42.9% | [6] -21.1%

Oc1cc2c(c3c(O)c4ccccc4c(O)c13)=NC1CCCCC1N=2 (configuration not stated)
inactive: [1] 6.25% | [2] 9.6% | [3] 20.6% | [4] 7.6% | [5] 15.3% | [6] 40%

CC(=O)c1cc2ccccc2o1
inactive: [1] 17.6% | [2] 1.4% | [3] -4% | [4] 0.05% | [5] -6.7% | [6] 4.6%

CC1CN(C(=S)Nc2cccc3ccccc23)CC(C)O1 (configuration not stated)
inactive: [1] 19.4% | [2] 36.5% | [3] 44.9% | [4] 22% | [5] 44.8% | [6] 7.8%

CN(C)CC1CC=CCC1CN(C)C (configuration not stated)
inactive: [1] -19.8% | [2] 0% | [3] -5.6% | [4] -15.7% | [5] 6.85% | [6] -8.7%

O=C1NC2(CCCC2)C(=O)N2CCCC12 (configuration not stated)
inactive: [1] -8.65% | [2] -17.6% | [3] 17.7% | [4] -5.75% | [5] 0.3% | [6] 27.2%

COc1ccc2c(c1)CCc1c(C(C)=O)c3ccccc3n1C2
inactive: [1] 19.8% | [2] -13.3% | [3] 46.4% | [4] 15.2% | [5] 47.1% | [6] 2.15%

Nc1n[n+]([O-])c2cc([N+](=O)[O-])ccc2[n+]1[O-]
active: [1] 85.1% | [2] 87.9% | [3] 84.7% | [4] 79.7% | [5] 75.9%
inactive: [6] 68%

COC1=NO[C@@H]2C=CO[C@H]12
inactive: [1] -8.2% | [2] -13.2% | [3] -5.05% | [4] -18.4% | [5] 8.35% | [6] 9.95%

CCCCCCCCCCCCCCCCOc1ccc(-c2cc(=O)n(C)n2C)cc1
inactive: [1] 6% | [2] -18.6% | [3] -19.1% | [4] -8.45% | [5] -2.9% | [6] -4.05%

CCCCC/C(C)=N\NC(N)=S
inactive: [1] 15.6% | [2] -6.15% | [3] -15.9% | [4] 1.85% | [5] 19.8% | [6] -2.5%

N#C/C(=C/c1ccc(Cl)cc1)C(=O)O
inactive: [1] 6.35% | [2] -2.35% | [3] -13.3% | [4] 6.35% | [5] -0.15% | [6] 21.1%

Clc1ccc(/C=C/c2ccc3ccccc3n2)cc1
inactive: [1] -2.65% | [2] -11.6% | [3] -13% | [4] -28.3% | [5] -14% | [6] 12%

CCN(CC)CC(O)c1cccc2cccnc12 (configuration not stated)
inactive: [1] 67.7% | [2] -11.4% | [3] 17.4% | [4] 8.8% | [5] 5.2% | [6] 30.2%

Cc1cn(C2CCCCC2O)c(=O)[nH]c1=O (configuration not stated)
inactive: [1] -15.8% | [2] -14% | [3] -2.85% | [4] 12.6% | [5] -15.1% | [6] -16.9%

C=CCN1C(=O)c2ccccc2C1=O
inactive: [1] 24.3% | [2] -3.2% | [3] 11.6% | [4] 6.85% | [5] 22.6% | [6] 21.6%

CCN(CC)CCOC(=O)c1ccc(N=C/C=C/C(C#N)=C/NOC)cc1
inactive: [1] 0.3% | [2] 27.4% | [3] 9.85% | [4] 21.4% | [5] 9.9% | [6] 30.9%

N/C=N/OCc1ccccc1
inactive: [1] 10% | [2] 5.05% | [3] 9% | [4] 4.7% | [5] -3.75% | [6] 5.75%

Cc1nc(C)c(N2CCN(Cc3ccccc3)CC2)c(=O)[nH]1
inactive: [1] 8.65% | [2] 2.5% | [3] -45.1% | [4] 13% | [5] 17.4% | [6] -52.9%

COc1cc2ccc1OCc1cccc(n1)COc1ccc(cc1OC)C=NCCNCCN=C2
inactive: [1] -4.6% | [2] -22.8% | [3] -14.9% | [4] -21.8% | [5] -17.3% | [6] -17.4%

CC1=NN(c2ccccc2)C(=O)C1=C1SCCCS1
inactive: [1] -14.2% | [2] -25.4% | [3] 10.6% | [4] 16.4% | [5] -4.9% | [6] 1.8%

CC(=O)Nc1ccc(F)c([N+](=O)[O-])c1
inactive: [1] -6.45% | [2] -19.6% | [3] 3.35% | [4] -13.7% | [5] -14.9% | [6] 5.7%

COC(=O)[C@]1(C)CCCn2c(=O)n(-c3ccccc3)c(=O)n21
inactive: [1] 13.9% | [2] 11.3% | [3] -6.65% | [4] 9.75% | [5] 13.8% | [6] -21.6%

O=C1CCCNc2c(Br)cc(Br)cc21
inactive: [1] 49.2% | [2] 24.7% | [3] 14.2% | [4] 8.6% | [5] 46.5% | [6] 14.8%

O=S(=O)(/N=c1/ccc(NS(=O)(=O)c2ccccc2)cn1O)c1ccccc1
inactive: [1] 25.5% | [2] 3.8% | [3] 18.1% | [4] -23% | [5] 10.6% | [6] 14.6%
